Compound activity from PubChem.
Only some compounds are listed: those with a hit (about 0.52% of all), similar ones and a draw of the others.
S aureus helic = blocks Staphylococcus aureus DNA helicase | 0.05% of 120,000 active | purified S. aureus helicase, fluorescence unwinding assay | inhibition, % (no concentration beside the values); in the data active = inhibition above about 25%, passing the limit was not always enough
Sa growth inh = blocks Staphylococcus aureus growth; 0.53% of 170,000 active; AID 720641; S. aureus RN4220 growth, OD600, 20 h, 42 °C; stronger effect = lower value; relative growth, % (no concentration beside the values);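 active = relative growth at most 50% at the other temperature and 20+ points below 30 °C, or under 10% at both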
Each line names hits and unclear results; the compound was inactive in the other large screens.

O=C1c2ccccc2C(=O)c2c1oc1c3c(ccc21)OCN(C1CCS(=O)(=O)C1)C3 (configuration not stated)	Sa growth inh 7.6
CCC(C)(C)NC(=O)C(NS(=O)(=O)c1cccs1)c1ccccc1 (configuration not stated)	none (no result: S aureus helic)
CC[C@@]1(O)C[C@H](O[C@H]2C[C@H](N(C)C)[C@H](O[C@H]3C[C@H](O)[C@H](O[C@H]4CCC(=O)[C@H](C)O4)[C@H](C)O3)[C@H](C)O2)c2c(cc3c(c2O)C(=O)c2c(O)cccc2C3=O)[C@H]1C(=O)OC	none (no result: S aureus helic)
O=C(Nc1ccc(-c2ccc(N3CCCCC3)nn2)cc1)C(F)(F)F	none
Oc1c(CN2CCCCC2)ccc2cccnc12	none
CCCCCCCCCCCCCCCC(=O)O[C@@H]1[C@@H](O)[C@@H](O)[C@@H](C(NC(=O)[C@@H]2C[C@@H](CCC)CN2C)C(C)Cl)O[C@@H]1SC (some centres not stated)	none (no result: S aureus helic)
CCN1C(=O)c2ccccc2Sc2ccc(NC(=O)Nc3ccccc3OC)cc21	none (no result: S aureus helic)
Cc1nn(C2CCS(=O)(=O)C2)c(Cl)c1/C=C/C(=O)OCCCn1c(=O)[nH]c2ccccc21 (configuration not stated)	none
O=c1[nH]c(=O)c2nc3cc(C(F)(F)F)ccc3nc2[nH]1	Sa growth inh 2.5
O=C(CN(CC(=O)Nc1ccc2c(c1)OCCO2)S(=O)(=O)c1ccccc1)Nc1ccc2c(c1)OCCO2	none
OC(c1ccccc1)c1ccc2c(c1)c1c3n2CCNC3CCC1 (configuration not stated)	none
Oc1cc2c(cc1C(c1ccc(C(F)(F)F)cc1)N1CCN(c3ccccc3)CC1)OCO2 (configuration not stated)	Sa growth inh -0.7
COc1ccc(C(=O)C[N+]2=C(C)c3ccc(C)n3CC2)cc1	none
O=C(/C=C(\O)c1ccc(Br)cc1)C(=O)Nc1ccccc1	none (no result: S aureus helic)
COc1cc(C2c3c(-c4cc(C)ccc4O)n[nH]c3C(=O)N2Cc2ccco2)cc(OC)c1OC (configuration not stated)	none (no result: S aureus helic)
O=C(NCc1ccco1)c1ccccc1NCCOc1ccc(Cl)cc1	none
Cc1onc(-c2ccccc2Cl)c1C(=O)NC1=NCCS1	none
Cc1cc(C)c(C#N)c(SS(=O)(=O)c2nc(C)cc(C)c2C#N)n1	none (no result: S aureus helic)
COC(=O)CCS(=O)(=O)c1nc(-c2cccs2)cc(C(F)(F)F)n1	Sa growth inh 1.4
O=C(Nc1ccncc1)c1ccc(Oc2cc(Cl)cc(Cl)c2)o1	Sa growth inh 4.9 (no result: S aureus helic)
Cc1ccccc1OCCCC(=O)Nc1nc2ccccc2s1	none
O=C(CN1C(=O)c2ccccc2C1=O)Oc1cccc2cccnc12	Sa growth inh 0.8
O=C1CC(C(=O)O)S/C(=N\N=C2CCCC2)N1 (configuration not stated)	none
O=C1/C(=N\n2cnc3c(cnn3-c3ccccc3)c2=O)c2ccccc2N1CO	none
COc1ccc2c(ccc(/C=C3\Sc4ccccc4N3C)[n+]2C)c1	Sa growth inh 4.7
CC1(C)S[C@@H]2C(N3C(=O)[C@@H](c4ccccc4)NC3(C)C)C(=O)N2[C@H]1C(=O)O (some centres not stated)	Sa growth inh -0.3 (no result: S aureus helic)
CCc1ccc2oc(-c3ccccc3)cc(=NCc3cccnc3)c2c1	S aureus helic 48
Cc1nn(CC(=O)N2CCCC2)c(=O)c2ccccc12	none
Cc1nnsc1C(=O)NCc1ccc(N2CCOCC2)cc1	none (no result: S aureus helic)
COc1ccc(C(=O)CSc2ncccn2)c(OC)c1	none
O/N=C/c1ccco1	none
CCOc1cc(/C=C2/SC(=N)N(c3nccs3)C2=O)ccc1OCCN1CCOCC1	Sa growth inh 8.0
N#CCn1cc(/C=C2\C(=O)NC(=O)N(c3cccc(F)c3)C2=O)c2ccccc21	none
C=CCN(Cc1cccs1)C(=O)Cn1c(=O)cnc2ccccc21	none
CCOc1ccc(NC(=O)CCCN2C(=O)/C(=C\c3ccco3)SC2=S)cc1	none (no result: Sa growth inh)
CC1(C)S[C@@H]2[C@H](NC(=O)COc3ccccc3)C(=O)N2[C@H]1C(=O)O	Sa growth inh -0.9 (no result: S aureus helic)
CCCN(CCC)Cn1nc(-c2ccc3c(c2)OCO3)oc1=S	Sa growth inh 38.8
N#Cc1ccccc1OC(=O)CCN1C(=O)c2ccccc2C1=O	none
CCCNc1sc(S(=O)(=O)CC)nc1S(=O)(=O)c1ccc(C)cc1	none
COc1ccc(C(=O)NCC(c2ccc3c(c2)OCO3)N2CCOCC2)cc1 (configuration not stated)	none (no result: S aureus helic)
CCOc1cc2c(cc1CNC(CN1CCOCC1)c1ccc(C)cc1)OC(C)C2 (configuration not stated)	none
Cc1cc(F)c(F)cc1C(=O)N1CCN(C)CC1	none
C[C@H]1COc2c(C3(N)CC3)c(F)cc3c(=O)c(C(=O)O)cn1c23	Sa growth inh -0.9 (no result: S aureus helic)
O=C(/C=C\c1ccco1)Oc1cccc2cccnc12	Sa growth inh 1.6
O=C(NCc1cccnc1)c1cn(C2CC2)c2cc(N3CCN(C(=O)c4cccc(Cl)c4)CC3)c(F)cc2c1=O	Sa growth inh 4.6
CC(=O)[C@]1(O)Cc2c(O)c3c(c(O)c2[C@@H](O[C@H]2C[C@H](N)[C@H](O)[C@H](C)O2)C1)C(=O)c1ccccc1C3=O	Sa growth inh 0.4 (no result: S aureus helic)
NCc1ccncc1	none
Cc1cccc2nc(-c3ccccn3)c(Nc3ccc(F)cc3)n12	Sa growth inh 1.2 (no result: S aureus helic)
CCNC(=O)Nc1nc2ccccc2s1	none
COc1ccc(-c2nc3ccccc3c(=O)[nH]2)cc1OC	none
COc1cccc(NC(=O)Cn2ncc3c(=O)oc4ccccc4c32)c1	none
NNC(=O)N/N=C/c1ccc(I)cc1	none
CC1CC(=O)Nc2ccccc2N1C(=O)COc1ccccc1Br (configuration not stated)	none
Oc1c(C(O)(C(F)(F)F)C(F)(F)F)ccc2cccnc12	Sa growth inh -0.3
O=C(Nc1cccnc1)c1ccc(Oc2cc(Cl)cc(Cl)c2)o1	none (no result: S aureus helic)
N#C/C(=C\c1ccc(-c2ccc(S(N)(=O)=O)cc2)o1)S(=O)(=O)c1ccccc1	none
CCOc1ccc(C(=O)C(C)Sc2nnnn2-c2ccc(OC)cc2)cc1 (configuration not stated)	S aureus helic 29.0
COC(NC(=O)Nc1nc2ccccc2s1)(C(F)(F)F)C(F)(F)F	Sa growth inh 5.5
CCOC(=O)c1nnc(-c2ccc3c(c2)OCO3)o1	none
C[C@@H]1CN(c2c(F)c(N)c3c(=O)c(C(=O)O)cn(C4CC4)c3c2F)C[C@H](C)N1	Sa growth inh -0.1 (no result: S aureus helic)
CCn1cc(C(=O)O)c(=O)c2cc(F)c(N3CCN(C(=O)c4ccc(F)cc4)CC3)cc21	none
S=c1[nH]c(-c2ccccc2)cs1	Sa growth inh 16.3
CC(=O)N1C(c2ccccc2)SC(C)(C)C1C(=O)O (configuration not stated)	none (no result: S aureus helic)
CC1(C)S[C@@H]2[C@H](NC(=O)Cc3ccccc3)C(=O)N2[C@H]1C(=O)O	Sa growth inh -0.9 (no result: S aureus helic)
Cn1nc(C(=O)NCc2cccs2)c2c1-c1ccccc1SC2	none
CCCc1nc2ccccc2c(C(=O)OCC#N)c1CC	none
CC(OC(=O)C1(c2cccc(F)c2)CCCC1)C(N)=O (configuration not stated)	none
O=C(Nc1ccc(Cl)c(Cl)c1)OCc1cccnc1	Sa growth inh 8.0
COc1ccc(CCN(C)c2nc(N)c3c(N)nc(SCC(=O)O)cc3c2C#N)cc1OC	Sa growth inh 0.7
Cc1cc(C)cc(N(CC(=O)NCc2ccco2)S(C)(=O)=O)c1	none
N#C/C(=C\c1ccc(N2CCCC2)o1)c1ccccc1	none
CCn1c2ccccc2c2cc(N3C(=O)C=CC3=O)ccc21	Sa growth inh 3.8 (no result: S aureus helic)
CC1=NOC(c2ccccc2O)N(C)C1(C)C (configuration not stated)	none
c1cc2c(cc1C1CCCCC1)c1c3n2CCCNC3CCC1 (configuration not stated)	Sa growth inh -0.8
Fc1ccccc1CSc1nnc2ccc(-c3ccco3)nn12	none
Cc1ccc(C)n1-c1ccc(SCC(=O)O)cc1	S aureus helic 42.0
Cc1cccc2nc(-c3ccccn3)c(Nc3ccccc3)n12	none (no result: S aureus helic)
Cc1ccccc1Nc1cc(C)c(C#N)c2nc3ccccc3n12	Sa growth inh 1.2
Cc1noc(C)c1NC(=O)Nc1cc(C(F)(F)F)cc(C(F)(F)F)c1	Sa growth inh 5.2
CC(=O)Nc1ccc(C(=S)N2CCN(c3ccccc3O)CC2)cc1	none
